Only a selection was taken, and hits are over-represented in it overall.
ER stress surv: ER stress cell death inhibition; AID 1010; 48,000 compounds, 0.33% hits; CSM14.1 thapsigargin ER stress survival, ATP luminescence; relative survival (cellular ATP), % at 15 µg/mL (by protocol);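 active = survival measured by cellular ATP above 50% at 15 µg/ml in the first screen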;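 also: cell death triggered by about 15 µM thapsigargin; ATP read 24 h after thapsigargin was added; plate controls were thapsigargin with DMSO for no effect and DMSO without thapsigargin for full effect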
The depositor's hits bear a star.

SMILES | ER stress surv
CCC(=O)N1c2ccccc2NC2=C(C(=O)CC(c3ccc(OC)cc3)C2)C1c1ccccc1 (stereo unspecified) | -1.3
COC(=O)CCC(=O)Nc1ccc(C)cc1C | 1.9
O=C1CC(c2ccc(Cl)cc2)CC2=C1C(c1ccccc1[N+](=O)[O-])Nc1ccccc1N2 (stereo unspecified) | 26.5
CSc1nc(NC(N)=O)c2c3c(sc2n1)CC(C(C)(C)C)CC3 (stereo unspecified) | 58.4*
COc1cc([N+](=O)[O-])cc(/C=N/NC2=NS(=O)(=O)c3ccccc32)c1O | 5.8
COc1cccc(CN2CCN(C(=O)C(c3ccccc3)c3ccccc3)CC2)c1OC | 9.8
CCOc1ccccc1NC(=O)c1c(NC(=O)COc2ccc(Cl)cc2)sc2c1CCC2 | 3.9
CCN(CC)CCOc1c(C)cc(C)cc1Cl | -0.1
COc1ccc(C(=O)N/C(=C/c2ccc(Br)cc2)c2nc3ccccc3[nH]2)cc1 | 6.5
O=C1CC(c2ccc3c(c2)OCO3)CC2=C1C(c1ccc(C(F)(F)F)cc1)Nc1ccccc1N2 (stereo unspecified) | 122.3*
Cn1cc(/C=C/c2nc3ccccc3c(=O)n2-c2ccc([N+](=O)[O-])cc2)c2ccccc21 | 5.5
CC(C)(C)C1CCc2c(sc(NC(=O)c3ccncc3)c2C(N)=O)C1 (stereo unspecified) | 5.8
O=C(NCc1ccncc1)c1cccs1 | 18.4
COc1ccc(C2CC(=O)C3=C(C2)Nc2ccccc2NC3c2cccc(Br)c2)cc1OC (stereo unspecified) | 122.2*
O=C(CSc1nnc(-c2cccc(Cl)c2)n1-c1ccccc1)c1cccc([N+](=O)[O-])c1 | -0.4
CCCOc1ccc(C2Nc3ccccc3NC3=C2C(=O)CC(c2ccc(OC)c(OC)c2)C3)cc1 (stereo unspecified) | 103.4*
COc1ccc(OC)c(-c2nc(-c3ccccc3)c(-c3cccs3)[nH]2)c1 | 7.0
COc1ccc(-c2nc3cc(NC(=O)COc4ccccc4[N+](=O)[O-])ccc3o2)cc1Cl | 4.6
CC(C)(C)C(=O)COc1cc2oc(=O)cc(-c3ccccc3)c2cc1Cl | 9.7
COc1ccc(/C=C/C(=O)OCC(=O)c2cccc([N+](=O)[O-])c2)cc1S(=O)(=O)N1CCCCC1 | 10.2
COc1ccc(C2CC(=O)C3=C(C2)Nc2ccccc2NC3c2cc(Br)ccc2OC)cc1OC (stereo unspecified) | 111.8*
CCOC(=O)/C(C(C)=O)=C(\C=C\N(C)C)N(C)C | -7.3
CCOc1ccc(C2Nc3ccccc3NC3=C2C(=O)CC(c2ccccc2)C3)cc1 (stereo unspecified) | 99.8*
O=C(C(c1ccccc1)c1ccccc1)N1CCN(Cc2ccccc2[N+](=O)[O-])CC1 | 91.5*
O=C(Nc1ncccn1)c1ccc([N+](=O)[O-])o1 | 65.0*
SMILES | ER stress surv
O=C(COc1ccccc1[N+](=O)[O-])Nc1ccc(Cc2ccncc2)cc1 | -1.3
COc1ccc(C2CC(=O)C3=C(C2)Nc2ccccc2NC3c2ccccc2C)cc1OC (stereo unspecified) | 10.7
CCOc1ccc(C(=O)Nc2ccccc2C(N)=O)cc1 | -3.0
COc1ccc(C2CC(=O)C3=C(C2)Nc2ccccc2NC3c2cccc(C(F)(F)F)c2)cc1OC (stereo unspecified) | 134.6*
O=C1CC(c2ccc(Cl)cc2)CC2=C1C(c1cc3c(cc1[N+](=O)[O-])OCO3)Nc1ccccc1N2 (stereo unspecified) | 83.8*
COc1ccc(C2CC(=O)C3=C(C2)Nc2ccccc2NC3c2ccc([N+](=O)[O-])cc2)cc1OC (stereo unspecified) | -1.9
CC1(C)CC(=O)C2=C(C1)Nc1ccccc1N(C(=S)Nc1ccccc1)C2c1cccc([N+](=O)[O-])c1 (stereo unspecified) | 8.2
O=C(O)c1ccccc1-c1ccc(/C=C2\SC(=Nc3ccccc3)N(c3ccccc3)C2=O)o1 | 17.9
CC1=C(C(=O)OCCOc2ccccc2)C(c2cccc(Cl)c2)C2=C(CCCC2=O)N1 (stereo unspecified) | 4.4
CC(C)CC(=O)N1CCN(Cc2ccc3ccccc3c2)CC1 | -3.0
Clc1cccc(OCCCN2CCCCC2)c1Cl | -9.7
CCOc1cc(C2Nc3cc(C)c(C)cc3NC3=C2C(=O)CC(C)(C)C3)cc([N+](=O)[O-])c1O (stereo unspecified) | -0.2
O=C(c1ccc(Cl)cc1)N1CCN(c2cccc(Cl)c2)CC1 | -3.9
Cc1cc(Cl)ccc1OCCCC(=O)Nc1ccc(C(N)=O)cc1 | 1.4
Cc1ccc(-n2c(O)c(/C=N/N(C)C)c3ccccc3c2=O)cc1 | -7.5
Cc1ccc(C(=O)Nc2ncccn2)o1 | -5.1
CCN1C(=O)/C(=C\c2ccc(-c3ccc([N+](=O)[O-])cc3)o2)SC1=S | 6.9
CCCOc1ccc(N2C(=O)CC(N(CCc3ccccc3)C(=O)/C=C/C(=O)O)C2=O)cc1 (stereo unspecified) | 9.3
CC(C)(C)NC(=O)c1cc(NC(=O)c2cccs2)cc(NC(=O)c2cccs2)c1 | 3.6
COc1ccc(C2CC(=O)C3=C(C2)Nc2ccccc2NC3c2ccccc2Br)cc1 (stereo unspecified) | 7.6
CC(C)(C)c1ccc(C(=O)N2N=C(c3ccc([N+](=O)[O-])cc3)CC2(O)C(F)(F)F)cc1 (stereo unspecified) | 12.2
CCOc1cc(/C=C(/C(=O)c2ccc(C)cc2)c2nc3ccccc3o2)ccc1O | -2.2
O=C1/C(=C/c2ccc(-c3ccc([N+](=O)[O-])cc3)o2)SC(=S)N1Cc1ccco1 | 56.5*
COc1ccc(C2CC(=O)C3=C(C2)Nc2ccccc2NC3c2cc(OC)ccc2OC)cc1 (stereo unspecified) | 1.3
CN1C(=O)NC(=O)/C(=C/c2ccc(O)c(Br)c2)C1=O | 1.5
SMILES | ER stress surv
CN(C)CCCNC(=O)COc1ccc(Br)cc1 | -0.9
CC(C)(C)c1ccc(C(=O)N2N=C(c3cccnc3)CC2(O)C(F)(F)F)cc1 (stereo unspecified) | 55.2*
COc1cccc(-n2c(/C=C/c3cn(C)c4ccccc34)nc3ccccc3c2=O)c1 | 76.5*
CCCOc1ccc(-c2ccc(-c3nc(-c4cccnc4)no3)cc2)cc1 | -0.6
CCn1c2ccccc2c2cc(CN3CCN(C(=O)c4cccs4)CC3)ccc21 | 133.3*
CCOC(=O)c1ccccc1NC(=O)CN(c1ccc(C)c(Cl)c1)S(C)(=O)=O | 7.4
CCC(=O)N1c2ccccc2NC2=C(C(=O)CC(c3ccccc3)C2)C1c1cccc(Br)c1 (stereo unspecified) | 1.3
CC(C)(C)NC(=O)c1cc(NC(=O)Cc2ccccc2)cc(NC(=O)Cc2ccccc2)c1 | 73.0*
COc1cccc(-n2c(/C=C/c3c(C)[nH]c4ccccc34)nc3ccccc3c2=O)c1 | 1.1
O=C1CC(c2ccccc2)CC2=C1C(c1cccc(Cl)c1Cl)Nc1ccccc1N2 (stereo unspecified) | -1.0
Cc1ccc(-c2nc3cc(Cl)ccc3o2)cc1NC(=S)NC(=O)c1ccco1 | 3.1
Oc1c(Cl)cc(Cl)cc1/C=N/Nc1nnc(-c2ccccc2)c(-c2ccccc2)n1 | 4.0
CCCC(C)NC(=O)c1ccc([N+](=O)[O-])cc1Cl (stereo unspecified) | 0.0
O=C(c1cccc(Cl)c1)N1CCN(c2cccc(Cl)c2)CC1 | 8.0
CCOc1ccc(N2C(=O)/C(=C/c3ccc(C(=O)O)cc3)SC2=S)cc1 | 10.4
Cc1nc(C)c(-c2csc(Nc3ccc(O)cc3)n2)s1 | 2.4
Cc1ccc(C2Nc3ccccc3NC3=C2C(=O)CC(c2ccccc2)C3)cc1 (stereo unspecified) | 49.0
COc1ccc(CCNC(=O)/C(=C/c2ccc(C(C)C)cc2)NC(=O)c2ccccc2)cc1OC | 79.3*
CN(C)CCN(Cc1ccccc1)c1ccnc(N(C)C)c1C#N | -4.0
